Assay results reported in PubChem BioAssay (Tox21).
Results filed as inconclusive are left out. The source made the active and inactive calls. Unless noted, the call rests on the fitted dose curve; in most records, active means well fitted curve in the direction sought with a large enough effect in the repeat runs; inconclusive means weak or mixed curves; inactive means no such curve, though single readings can be large; an effect the other way counts as inactive or inconclusive.

Assays:
[1] = qHTS assay to identify small molecule antagonists of the peroxisome proliferator-activated receptor delta (PPARd) signaling pathway - cell viability counter screen (AID 743213); further: nearly all actives have a fitted effect of over 50% in size
In short: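 Agonist-stimulated (L165041, 300 nM final) HEK293H PPARd UAS-bla cells are exposed to compounds for 17 h at 37 C, and ATP-based luminescence (CellTiter-Glo) from the same wells reports cytotoxicity.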

[2] = target: Peroxisome proliferator-activated receptor delta (Homo sapiens) (UniProt Q03181); assay: qHTS assay to identify small molecule antagonists of the peroxisome proliferator-activated receptor delta (PPARd) signaling pathway (AID 743215; active means well fitted inhibition curve with a large enough effect in the signal ratio in the repeat runs, not every such curve was filed as active; the % refers to the signal ratio; further: series mostly up to about 62 µM)
Peroxisome proliferator-activated receptor delta (Homo sapiens), sequence (Q03181 whole entry, looked up): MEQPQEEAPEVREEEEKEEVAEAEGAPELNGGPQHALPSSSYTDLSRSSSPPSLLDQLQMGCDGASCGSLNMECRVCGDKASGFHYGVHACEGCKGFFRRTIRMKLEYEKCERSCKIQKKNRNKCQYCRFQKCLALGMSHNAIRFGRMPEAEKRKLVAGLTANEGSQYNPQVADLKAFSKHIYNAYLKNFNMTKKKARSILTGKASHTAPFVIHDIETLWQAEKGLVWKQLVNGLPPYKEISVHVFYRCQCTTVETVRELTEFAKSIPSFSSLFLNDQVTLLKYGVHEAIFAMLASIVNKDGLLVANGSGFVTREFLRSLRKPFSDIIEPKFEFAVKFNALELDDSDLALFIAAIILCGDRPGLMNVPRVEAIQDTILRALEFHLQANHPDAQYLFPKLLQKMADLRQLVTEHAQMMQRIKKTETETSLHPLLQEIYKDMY
In short: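 With L165041 present at 300 nM final, compounds were incubated 17 h at 37 C on PPARd UAS-bla HEK293H cells. A FRET-based beta-lactamase substrate was then applied for 2 h at room temperature and fluorescence intensity recorded.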

[3] = target: Bile acid receptor (Homo sapiens) (UniProt Q96RI1); assay: qHTS assay to identify small molecule antagonists of the farnesoid-X-receptor (FXR) signaling pathway (AID 743217; active means well fitted inhibition curve with a large enough effect in the signal ratio in the repeat runs, not every such curve was filed as active; the % refers to the signal ratio)
Bile acid receptor (Homo sapiens), sequence (Q96RI1 whole entry, looked up): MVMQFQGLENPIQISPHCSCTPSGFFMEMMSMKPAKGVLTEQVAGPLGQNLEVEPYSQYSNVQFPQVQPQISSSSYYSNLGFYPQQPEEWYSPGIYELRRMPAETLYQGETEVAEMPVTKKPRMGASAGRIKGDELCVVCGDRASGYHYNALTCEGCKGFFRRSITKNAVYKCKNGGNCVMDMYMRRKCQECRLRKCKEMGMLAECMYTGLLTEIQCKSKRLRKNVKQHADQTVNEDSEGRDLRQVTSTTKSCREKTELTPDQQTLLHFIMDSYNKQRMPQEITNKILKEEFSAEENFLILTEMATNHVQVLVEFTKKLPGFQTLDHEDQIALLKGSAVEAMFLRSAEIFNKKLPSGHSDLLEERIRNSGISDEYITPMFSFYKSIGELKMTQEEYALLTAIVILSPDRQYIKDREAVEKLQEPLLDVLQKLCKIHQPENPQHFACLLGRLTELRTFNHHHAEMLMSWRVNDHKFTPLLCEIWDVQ
In short: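 In this cell-based antagonist screen, inhibition of CDCA-driven (50 uM final) UAS-beta-lactamase expression in HEK 293T cells was measured by FRET fluorescence following 16 h compound exposure at 37 °C.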

[4] = qHTS assay to identify small molecule agonists of the farnesoid-X-receptor (FXR) signaling pathway - cell viability counter screen (AID 743218); further: nearly all actives have a fitted effect of over 45% in size
In short: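 After 16 h at 37 C with test compounds, FXR-bla HEK 293T cells were given LiveBLAzer B/G substrate for 2 h at RT and then CellTiter-Glo; luminescence was taken after 30 min.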

[5] = target: Bile acid receptor (Homo sapiens) (UniProt Q96RI1); assay: qHTS assay to identify small molecule agonists of the farnesoid-X-receptor (FXR) signaling pathway (AID 743220; active means well fitted activation curve with a large enough effect in the signal ratio in the repeat runs, not every such curve was filed as active; the % refers to the signal ratio)
In short: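 Beta-lactamase reporter under UAS control in GeneBLAzer FXR HEK 293T cells (5000/well) measured with LiveBLAzer FRET substrate after 2 h at room temperature. Compound exposure lasted 16 h at 37C.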

[6] = qHTS assay to identify small molecule antagonists of the farnesoid-X-receptor (FXR) signaling pathway - cell viability counter screen (AID 743221; active means well fitted cell-killing curve with a large enough effect in the repeat runs, not every such curve was filed as active; further: nearly all actives have a fitted effect of over 50% in size)
In short: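 FXR-UAS-bla HEK 293T cells were treated with test compounds plus chenodeoxycholic acid (50 uM final) for 16 h at 37 C. Cell viability in the same wells was then read as CellTiter-Glo luminescence after 30 min at room temperature.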

[7] = target: Vitamin D3 receptor (Homo sapiens) (UniProt P11473); assay: qHTS assay to identify small molecule antagonists of the vitamin D receptor (VDR) signaling pathway (AID 743223; active means well fitted inhibition curve with a large enough effect in the signal ratio in the repeat runs, not every such curve was filed as active; the % refers to the signal ratio)
Vitamin D3 receptor (Homo sapiens), sequence (P11473 whole entry, looked up): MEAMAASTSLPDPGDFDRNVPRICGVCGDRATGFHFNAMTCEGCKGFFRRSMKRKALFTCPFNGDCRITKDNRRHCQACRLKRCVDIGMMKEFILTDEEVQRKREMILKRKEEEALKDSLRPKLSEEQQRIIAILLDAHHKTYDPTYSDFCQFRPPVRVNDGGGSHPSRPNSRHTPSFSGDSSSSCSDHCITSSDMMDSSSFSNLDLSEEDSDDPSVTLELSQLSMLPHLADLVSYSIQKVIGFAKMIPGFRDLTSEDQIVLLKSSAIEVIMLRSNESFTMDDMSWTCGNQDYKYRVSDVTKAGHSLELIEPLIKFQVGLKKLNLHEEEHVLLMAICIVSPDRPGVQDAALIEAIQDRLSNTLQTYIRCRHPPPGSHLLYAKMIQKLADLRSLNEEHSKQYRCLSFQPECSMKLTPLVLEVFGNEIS
In short: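 VDR-bla cells were plated, incubated 4 h at 37C, then given compound and 1alpha,25-dihydroxyvitamin D3 (3 nM final). After 16 h at 37C, LiveBLAzer B/G FRET substrate was added for 2 h at room temperature and fluorescence read.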

[8] = qHTS assay to identify small molecule antagonists of the vitamin D receptor (VDR) signaling pathway - cell viability counter screen (AID 743225); further: nearly all actives have a fitted effect of over 50% in size
In short: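 VDR-bla HEK 293T cells, 4 h pre-incubation at 37C, then compound plus 1-alpha,25-dihydroxyvitamin D3 (3 nM final) for 16 h. After the beta-lactamase FRET read, CellTiter-Glo was added to the same wells; luminescence after 30 min at room temperature.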

[9] = qHTS assay to identify small molecule agonists of the NFkB signaling pathway (AID 1159509; active means well fitted curve in the direction sought with a large enough effect in the signal ratio in the repeat runs, not every such curve was filed as active; the % refers to the signal ratio; further: series mostly up to about 61 µM)
In short: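 NFkB-bla ME-180 cells with a beta-lactamase reporter under an NF-kB response element were plated overnight, treated with compounds in DMSO for 5 hr at 37 C, then loaded with FRET substrate for 1.5 hr at room temperature.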

[10] = qHTS assay to identify small molecule agonists of the NFkB signaling pathway - cell viability counter screen (AID 1159515; calls by dose curve; further: series mostly up to about 61 µM; nearly all actives have a fitted effect of over 55% in size)
In short: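 5 hr compound treatment of NFkB-bla ME-180 cells (2,000/well, seeded overnight beforehand), followed by reporter substrate for 1.5 hr. CellTiter-Glo added afterward; luminescence after 30 min RT.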

[11] = qHTS assay to identify small molecule agonists of the endoplasmic reticulum stress response signaling pathway (AID 1159516; active means well fitted activation curve with a large enough effect in the signal ratio in the repeat runs, not every such curve was filed as active; the % refers to the signal ratio)
In short: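 Reporter HeLa cells (ESRE-beta-lactamase) underwent 5 hr compound incubation at 37 C and 5% CO2 in quantitative HTS format. Detection followed 2 hr of FRET substrate loading at room temperature.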

[12] = qHTS assay to identify small molecule agonists of the endoplasmic reticulum stress response signaling pathway - cell viability counter screen (AID 1159517; calls by dose curve;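 further: HeLa cells carrying an ER stress response element beta-lactamase reporter; series mostly up to about 61 µM; nearly all actives have a fitted effect of over 50% in size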)
In short: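 Counter-screen wells were identical to the reporter wells. Cells were plated at 1,500 per well and dosed for 5 hr, then read for luminescence 30 min after CellTiter-Glo addition.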

[13] = qHTS assay to identify small molecule antagonists of the retinoid-related orphan receptor gamma (ROR-gamma) signaling pathway - cell viability counter screen (AID 1159520); further: nearly all actives have a fitted effect of over 50% in size
In short: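 Tet-on ROR gamma CHO cells were given compounds for 2 hr, then doxycycline hyclate at 1 uM final, and incubated 16 hr at 37 C. Viability was measured as ATP content by CellTiter-Glo luminescence.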

[14] = target: Nuclear receptor ROR-gamma (Homo sapiens) (UniProt P51449); assay: qHTS assay to identify small molecule antagonists of the retinoid-related orphan receptor gamma (ROR-gamma) signaling pathway (AID 1159521)
In short: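 Tet-on RORγ CHO cells carrying a ROR response element–luciferase reporter were pretreated with compounds for 2 h, then induced with 1 uM (final) doxycycline hyclate for 16 h at 37 C. Antagonism was read as decreased ONE-Glo luminescence.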

[15] = qHTS assay to identify small molecule agonists of the AP-1 signaling pathway - cell viability counter screen (AID 1159525; calls by dose curve; further: nearly all actives have a fitted effect of over 55% in size)
In short: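 AP-1-bla ME-180 cells in Opti-MEM with 0.5% dialyzed FBS, compound exposure 5 h at 37 C in 15-point titration. Viability read in the same wells as ATP content by CellTiter-Glo luminescence, normalised to tetra-n-octylammonium bromide and DMSO controls.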

[16] = qHTS assay to identify small molecule agonists of the AP-1 signaling pathway (AID 1159526; calls by dose curve)
[17] = qHTS assay to identify small molecule agonists of the RXR signaling pathway - cell viability counter screen (AID 1159529)
In short: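 RXR-alpha-UAS-bla HEK 293T cells in medium with 2% charcoal-stripped FBS were preincubated 5 hr, then exposed to compounds for 16 hr at 37 C. Viability was read as CellTiter-Glo luminescence after 30 min at room temperature.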

[18] = target: Vitamin D3 receptor (Homo sapiens) (UniProt P11473); assay: qHTS assay to identify small molecule agonists of the vitamin D receptor (VDR) signaling pathway (AID 743222; calls by dose curve)
In short: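 VDR-bla cells were seeded, left 4 h, treated with compounds in DMSO for 16 h, incubated 2 h at RT with B/G FRET substrate, and read for fluorescence.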

[19] = qHTS assay to identify small molecule agonists of the vitamin D receptor (VDR) signaling pathway - cell viability counter screen (AID 743224)
In short: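 Here cell health was gauged by luminescent ATP detection (CellTiter-Glo, 30 min RT) in VDR-bla cells that had been incubated with test compounds for 16 h at 37C and 5% CO2.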

Measured: Potency

CC1(C)CC(O)CC(C)(C)N1[O]
not listed: [18] | [19]
inactive: all other assays above

O=[N+]([O-])c1ccccc1CCO
not listed: [3] | [5]
inactive: all other assays above

O=C(O)c1ccncc1
inactive: all assays above

C/C(=C\C(C)CC(C)CC(C)C)C1CC(=O)OC1=O (stereo unspecified)
not listed: [3] | [5] | [7]
inactive: all other assays above

Cc1ccc(NC=O)c(C)c1
not listed: [7]
inactive: all other assays above

CC(C)(O)C(=O)O
not listed: [3] | [5] | [7] | [8]
inactive: all other assays above

Clc1cccc(C(c2ccc3nc[nH]c3c2)n2ccnc2)c1 (stereo unspecified)
not listed: [19]
inactive: all other assays above

N#C[C@@H]1CC(F)(F)CN1C(=O)CNC1CC2CCC(C1)N2c1ncccn1 (stereo partly specified)
not listed: [6] | [7] | [18] | [19]
inactive: all other assays above

Cc1cc(C)n(CO)n1
not listed: [7]
inactive: all other assays above

COc1cc(CNC(=O)CCCC/C=C/C(C)C)ccc1O
not listed: [3] | [7] | [18] | [19]
inactive: all other assays above

CCCCCCCCC(=O)OCC(C)OC(=O)CCCCCCCC (stereo unspecified)
not listed: [3] | [5] | [8] | [18] | [19]
inactive: all other assays above

COC(=O)Cc1cccc2ccccc12
not listed: [3] | [5]
inactive: all other assays above

Cc1ccccc1CCO
not listed: [4]
inactive: all other assays above

O=P(c1ccccc1)(c1ccccc1)c1ccccc1
not listed: [18]
inactive: all other assays above

CCCCCCCCNC
not listed: [8]
inactive: all other assays above

O=C1C=CCCC1
not listed: [7] | [18]
inactive: all other assays above

CS(C)=O
not listed: [6] | [7] | [19]
inactive: all other assays above
